Assay results taken from PubChem BioAssay AID2113 (National Center for Advancing Translational Sciences (NCATS), 2009).
Where “and” joins values, the source holds several entries; their conditions need not be identical. Equal values may be shown once. Records with an inconclusive call do not appear. A number with no mark means an inactive call. Calls of active or inactive are those of the source. Calls follow the shape of the dose curve; as a rule, active = well fitted curve in either direction with a large enough effect; inconclusive = small, poorly fitted or top-dose-only effect; inactive = no such curve, though single readings can be large or run the other way.

Each compound was assayed against Lysosomal alpha-glucosidase (Homo sapiens) (UniProt P10253) (assay: Confirmation of Inhibitors and Activators of Human alpha-Glucosidase From Spleen Homogenate). Settings: alpha-glucosidase enzyme activity; series mostly up to 60.5 µM; activity change, both directions: at the top concentration.
Outline: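 Compounds titrated against spleen-homogenate alpha-glucosidase, pH 5.0, 1 mM 4-MU-glucoside substrate, 37 C for 40 min. Fluorescence after pH 10 stop, normalised to no-enzyme and enzyme controls; Hill-equation AC50.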
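For Potency in this document: fluorescence of 4-methylumbelliferone released from a fluorogenic glucopyranoside substrate at pH 5.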
For activity change, both directions in this document: 0% is about no effect.
Potency is read from the fitted curve at half-maximal effect.

Row | Structure (SMILES) | activity change, both directions | Potency
1 | CC(=O)c1ccc(N2CCN(S(=O)(=O)c3ccc4c(c3)CCCC(=O)N4)CC2)cc1 | -0.329% | 
2 | COc1ccc(OC)c(/C=C/C(=O)N(C)CC(=O)Nc2ccc(C)cc2)c1 | 6.32% [at 31.5 µM] | 
3 | COc1ccc(NS(=O)(=O)c2ccc(O)c(NC(=O)c3cc4c(C)nn(-c5ccc(F)cc5)c4s3)c2)cc1 | -1.49% | 
4 | Nc1cc(=O)[nH]c(=S)n1-c1cccc(C(F)(F)F)c1 | -2.3% [at 31.5 µM] | 
5 | O=C1Cc2cc(S(=O)(=O)N3CCNCC3)ccc2N1 | -8.69% | 
6 | Cc1sc(-c2cc3ccccc3oc2=O)nc1-c1ccc(Cl)cc1 | 11% | 
7 | CCCN1CNc2c(c(=O)[nH]c(=S)n2CCc2cccs2)C1 |  | 35.5 µM (active)
8 | CC1CCc2nc(-c3cc4ccc(O)cc4oc3=O)sc2C1 (stereo unspecified) | 17.6% | 
9 | CCCN1CNc2c(c(=O)[nH]c(=S)n2CCc2ccc(OC)cc2)C1 |  | 14.1 µM (active)
10 | Cn1c2c(c(=O)n(C)c1=O)CN(CC1CCCO1)CN2 (stereo unspecified) | 6.19% [at 31.5 µM] | 
11 | COc1ccc(/C=C/c2nnc(NC(=O)CSc3ccccc3)s2)cc1 | 2.85% | 
12 | COc1ccc(CCn2c3c(c(=O)[nH]c2=S)CN(Cc2ccccc2)CN3)cc1OC |  | 11.2 µM (active)
13 | COc1ccccc1NC(=O)c1ccc(Br)o1 | -0.467% [at 31.5 µM] | 
14 | CC(=O)Nc1ccc(S(=O)(=O)N2CCN(c3ccc(C(C)=O)cc3)CC2)cc1 | -0.437% | 
15 | CCCN1CNc2c(c(=O)[nH]c(=S)n2CCc2cccc(OC)c2OC)C1 |  | 15.8 µM (active)
16 | CCCn1c(N)c(CC)c(=O)[nH]c1=O | -3.88% [at 31.5 µM] | 
17 | O=C1CC(N2CCN(c3cccc(C(F)(F)F)c3)CC2)C(=O)N1c1ccc(F)cc1 (stereo unspecified) | 0.41% [at 31.5 µM] | 
18 | Cc1ccc2nc(-c3ccccc3N)[nH]c2c1 | 24.5% | 

Row | Structure (SMILES) | activity change, both directions | Potency
19 | COc1ccc(/C=C\c2nccc3c2[nH]c2ccccc23)cc1 | 19.6% | 
20 | COC(=O)c1ccc(C(=O)OC)c(NC(=S)N2CCOCC2)c1 | 7.39% [at 31.5 µM] | 
21 | CC(N=C(NC#N)Nc1ccncc1)C(C)(C)C (stereo unspecified) | 1.36% | 
22 | CCCN1CNc2c(c(=O)[nH]c(=S)n2CCc2ccc(OCC)c(OCC)c2)C1 |  | 25.1 µM (active)
23 | O=C(O)Cc1sc(-c2cc3ccccc3oc2=O)nc1-c1ccc(Br)cc1 | -0.847% | 
24 | O=S(=O)(c1ccc2c(c1)C(=NNc1ccccc1)c1cc(S(=O)(=O)N3CCOCC3)ccc1-2)N1CCOCC1 | -3.62% | 
25 | COc1ccc(/C=C/c2nnc(NC(=O)COc3ccc(Cl)cc3)s2)cc1 | -1.2% | 
26 | O=S(=O)(c1ccc(F)cc1)N1CCOCC1 | 9.5% | 
27 | O=C(O)Cc1sc(-c2cc3ccccc3oc2=O)nc1-c1ccc(-c2ccccc2)cc1 | -1.37% | 
28 | CCCCn1c(CN2CCN(c3cccc(Cl)c3)CC2)nc2c1c(=O)n(C)c(=O)n2C | -2.65% [at 31.5 µM] | 
29 | O=C1c2cc(S(=O)(=O)N3CCOCC3)ccc2-c2ccc(S(=O)(=O)N3CCOCC3)cc21 | -16.8% | 
30 | N#Cc1ccc(S(=O)(=O)N2CCOCC2)cc1 | -2.24% | 
31 | Cn1c(-c2ccco2)nc2cc3ccccc3cc21 | 7.84% [at 31.5 µM] | 
32 | O=S(=O)(c1ccc2nc(-c3ccco3)c(-c3ccco3)nc2c1)N1CCOCC1 | -14.7% | 
33 | CCCN1CNc2c(c(=O)[nH]c(=S)n2CCc2ccc(OC)c(OC)c2)C1 |  | 11.2 µM (active) and 15.8 µM (active)
34 | CC1S/C(=N\N=C\c2cccc([N+](=O)[O-])c2)N(C(C)(C)C)C1=O (stereo unspecified) | -1.21% [at 31.5 µM] | 
35 | O=C(c1ccccc1)N1CCN(C(=O)N(c2ccccc2)c2ccccc2)CC1 | 1.94% | 
36 | CC(=O)c1ccc(N2CCN(S(=O)(=O)c3ccc4c(c3)CC(=O)N4)CC2)cc1 |  | 1.03 µM [inhibitor] (active) and 520 nM [inhibitor] (active) and 2.06 µM [inhibitor] (active)
